About 13,000 (27%) of roughly 48,000 compounds showed an effect of 50% or more. The list shows a part of the results.

This test deals with Wolbachia pipientis. Put plainly: Anti-Wolbachia Cell-Based Screen. The note with it: 5 µM. The arrangement: scale not given: in the data most compounds retested in dose-response had high values. It counts as functional.
Regarding `CC(C)c1nc2c(n1C)CCN(Cc1nc(-c3ccsc3)no1)C2`, the “Percent Effect” value is 5.269%. The value for `COCCC(=O)N1CCCC1c1nc(C)c2c(n1)N(C)C(=O)CC2` (stereo not drawn) was 147.7%; that for `CC(C)CNC(=O)c1cc(C2CC2)nc2onc(C3CCNCC3)c12` was 97.28%.

With `Cc1nc(C)n(CC2CCCN(CCc3ccccc3)C2)n1` (stereo not drawn), the “Percent Effect” value was found to be 91.53%.

In the case of `Cc1ncncc1C(=O)N1CCCC(c2[nH]ncc2S(C)(=O)=O)C1` (stereo not drawn), the “Percent Effect” value was 130.2%.

With `CNC(=O)c1cn2cc(-c3cccc(Cl)c3)n(CC3CC3)c(=O)c2n1`, the “Percent Effect” value is listed as -6.691%.

On to `CNC(=O)C(C)CN(C)C(=O)Nc1ccc(Cl)cc1-n1cccc1` (stereo not drawn), for which the “Percent Effect” value is recorded as 0.2413%. On to `CC(Cn1cncn1)NC(=O)Nc1ccc(COC2CCCC2)cc1` (stereo not drawn), for which the “Percent Effect” value was -11.48%. The value for `O=C(NCC1(O)CCOCC1)c1ccc(F)cc1` was 96.45%; that for `Cc1noc(C2CCCN(C(=O)c3ccc(Br)o3)C2)n1` (stereo not drawn) was -1.818%; that for `Cc1nonc1NC(=O)C1SCCc2ccccc21` (stereo not drawn) was -22.17%. With `CC(C)n1ncc2c1NC(=O)CC21C(=O)Nc2c(Cl)cccc21` (stereo not drawn) the figure was -6.68%. With `COc1ccnc(CN(C)C(=O)CSc2nnc(N)s2)c1` the figure was 0.9714%; with `CC(C)c1nn(C)c(N2CCOCC2)c1CN[C@H](C)CO`, -7.825%. For `c1cnc2[nH]c(C3CCNCC3)c(CN3CCOCC3)c2c1`, the “Percent Effect” value amounted to 102.1%. The value for `O=C(c1ccc2[nH]ccc2c1)N1CCCSCC1CN1CCCC1` (stereo not drawn) was 105.2%; that for `Cc1nc2cc(F)ccc2cc1C(=O)N1CCN(CC(C)O)CC1` (stereo not drawn) was -9.577%; that for `CC(CNC(=O)c1ccon1)Oc1cccc(Br)c1` (stereo not drawn) was -16.92%. The value for `COc1cc(N2CCn3cc(CNc4ccccn4)nc3C2)ncn1` was 0.6158%. The value for `Cc1cc(C)n(CC(=O)NC(Cc2ccsc2)c2ccccn2)c(=O)n1.Cl` (stereo not drawn) was -15.12%; that for `Cc1c(NC(=O)N(C)CCCc2cnn(C)c2)cnn1C` was -9.365%; that for `COc1ccc(-c2cc(C3CCNCC3)ccn2)cc1.Cl` was 126.8%. Consider `CCN(Cc1ccc(-c2ccccn2)cc1)C1CCS(=O)(=O)C1` (stereo not drawn), for which the “Percent Effect” value was -8.377%.

With `CN(C)CC(=O)N1CCC2(CC1)COC(COc1ccccn1)C2.O=C(O)C(F)(F)F.O=C(O)C(F)(F)F` (stereo not drawn), the “Percent Effect” value was 11.11%. In the case of `N#Cc1ccc(CN2CC3(CCCCN3c3cccnc3)CC2=O)cc1.O=C(O)C(F)(F)F` (stereo not drawn), the “Percent Effect” value came out at -4.907%. As to `CN(Cc1ccncc1)C(=O)c1ccc(F)c(NS(C)(=O)=O)c1`, the “Percent Effect” value is 4.431%. Take `CN(C(=O)c1ccccc1F)[C@@H]1CC[C@@H](O)[C@@H]1O`: the “Percent Effect” value came out at 107.7%.

Regarding `O=C(NC1(c2nnn(CC3CCCO3)n2)CCCC1)c1ccccc1` (stereo not drawn), the “Percent Effect” value was -21.33%. With `CC(NCc1ccccn1)c1cc2c(cc1Br)OCCO2` (stereo not drawn) the figure was 9.612%; with `Cc1cccc(CNC(=O)CC2CCN(C(=O)C(C)C)CC2)n1`, 83.92%; with `CN(C)CCOCC1CN(Cc2ccc(F)cc2)Cc2nnn(C)c21.O=C(O)C(F)(F)F.O=C(O)C(F)(F)F` (stereo not drawn), 94.54%. With `Cc1c(C(=O)O)sc2nc(C(F)(F)F)ccc12` the figure was -2.496%.

As for `CCc1cnc(N2CCN(Cc3ccon3)CC2)s1`, the “Percent Effect” value was -1.549%. In the case of `CC(C)(C)n1nc(C2CC2)cc1C(=O)NCC1(C(N)=O)CCOCC1`, the “Percent Effect” value is listed as 3.596%.

Regarding `CN(C)C(=O)Cc1ccc(NC(=O)c2cn(C)nn2)cc1`, the “Percent Effect” value was found to be -4.709%. Turning to `CCCN1C(=O)C2(CCCCC2)NC1c1c[nH]nc1-c1cccnc1` (stereo not drawn), the “Percent Effect” value is -6.37%.

Regarding `CCOC(=O)C1CN(C(=O)C2CCOCC2)Cc2ncn(CC)c21` (stereo not drawn), the “Percent Effect” value was 3.509%. With `COc1cccc(CC(=O)N2CC[C@@H]3CN(C)S(=O)(=O)[C@@H]3CC2)c1` the figure was 102.6%. With `CCC(C)(CNC(=O)Nc1nccs1)N1CCOCC1` (stereo not drawn) the figure was 14.58%; with `CCc1cnc(N2CCc3ncnc(N4CCN(C)CC4)c3CC2)nc1.O=C(O)C(F)(F)F`, -0.8279%; with `Cc1nc(CN2CCCN(C(=O)C(C)OCC3CC3)CC2)cs1` (stereo not drawn), 0.6409%. With `O=S(=O)(NCCNc1ccc(-n2cccc2)nn1)c1ccccc1` the figure was -5.245%.

For `Cc1ccc(C)c(OCCNC(=O)[C@@H]2CCCCN2)c1`, the “Percent Effect” value stood at -1.478%. The value for `Cc1nc2c(NCC(C)N(C)c3ccccc3)ncnc2o1` (stereo not drawn) was -36.58%; that for `CCNC(=O)C1CCN(c2cc(-c3ccccc3F)nc3ccnn23)C1` (stereo not drawn) was -1.287%; that for `COCCn1cc(-c2cc(C(=O)N3CCCC3)c3ccccn23)nc1C` was -3.651%. With `Cc1nc(C)c(C(=O)N(C)Cc2cnn(C)c2)s1` the figure was -4.031%; with `CC(C)(C)OC(=O)N1CCCN(Cc2ccon2)c2ccccc21`, 7.757%. The value for `COc1cccc(CN2CCN(c3noc(C(C)C)n3)CC2)c1F` was -2.027%; that for `O[C@H]1CC[C@@H](Cc2cc(-c3ccccc3)on2)O[C@@H]1CNCC1CC1` was 0.08363%; that for `COc1cccc(-c2noc3c2CN(c2nc(C)ncc2C)CC3)c1` was -35.21%. On to `CC(O)CN1CCN(C(=O)c2ccc(N(C)C)nn2)CC1` (stereo not drawn), for which the “Percent Effect” value is given as 2.216%. With `COCCn1cnc2ccc(NC(=O)c3c(C)noc3C)cc2c1=O` the figure was 114.6%.

For the origin of these results see ChEMBL document CHEMBL3988442, “University of Dundee, Small-Polar-MMV Screening Library” (2021).
